Compounds without any hit were thinned out: in the full panel of roughly 83,000, 20% have a hit.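 A percent growth of 40 corresponds to 60% growth inhibition; 0 means no net growth; -100 means all cells died. Active threshold: below 10.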 Active and inactive are the calls of the source.
Key:
Assay in all cases: NCI-60 one-dose screen, 48 h (100 = growth as untreated, 0 = no growth, -100 = all killed)
[1] = test system: SK-MEL-2 melanoma; settings: 10 µM unless noted
[2] = test system: SN12C renal; settings: 10 µM unless noted
[3] = test system: UO-31 renal; settings: 10 µM unless noted
[4] = test system: ACHN renal; settings: 10 µM unless noted
[5] = test system: CAKI-1 renal; settings: 10 µM unless noted
[6] = test system: A498 renal; settings: 10 µM unless noted
[7] = test system: CCRF-CEM leukemia; settings: 10 µM unless noted
[8] = test system: MOLT-4 leukemia; settings: 10 µM unless noted
[9] = test system: SR leukemia; settings: 10 µM unless noted
[10] = test system: RPMI-8226 leukemia; settings: 10 µM
[11] = test system: OVCAR-8 ovarian; settings: 10 µM unless noted
[12] = test system: OVCAR-5 ovarian; settings: 10 µM unless noted
[13] = test system: OVCAR-4 ovarian; settings: 10 µM unless noted
[14] = test system: SK-OV-3 ovarian; settings: 10 µM
[15] = test system: IGROV1 ovarian; settings: 10 µM unless noted
[16] = test system: OVCAR-3 ovarian; settings: 10 µM unless noted
[17] = test system: HS 578T breast; settings: 10 µM unless noted
[18] = test system: NCI/ADR-RES ovarian; settings: 10 µM unless noted

Measured: growth

NC(=O)c1cc(I)ccc1NC(=O)COc1ccccc1
active: [6] 4.14% | [7] 4.81% | [8] 4.74% | [10] 9.76% | [14] -2.65% | [18] 4.28%
inactive: [1] 34.5% | [2] 37.4% | [3] 52.7% | [4] 43.8% | [5] 55.1% | [9] 20.2% | [11] 15.9% | [12] 39.1% | [13] 78.9% | [15] 44.2% | [16] 12% | [17] 36.6%

Cc1nc2ccc(Cl)cc2n1C
inactive: [1] 101% | [2] 101% | [3] 102% | [4] 102% | [5] 101% | [6] 95.5% | [7] 94.6% | [8] 97.7% | [9] 96.7% | [10] 97.4% | [11] 101% | [12] 103% | [13] 114% | [15] 106% | [16] 109% | [17] 99.6% | [18] 112%

Cc1ccc(C(=O)Nc2ccccc2N)cc1
inactive: [1] 57.5% | [2] 64% | [3] 37.4% | [4] 87.7% | [5] 93.7% | [6] 54.9% | [8] 30.9% | [9] 68% | [10] 15% | [11] 59.5% | [12] 51.1% | [13] 99.5% | [14] 92.9% | [15] 70.1% | [16] 90.8% | [17] 71.4% | [18] 44.2%
active: [7] 4.67%

COc1c(Cl)ccc2c(-c3nc4cc(Cl)c(F)cc4s3)cc(=O)oc12
inactive: [1] 37.7% | [2] 96.3% | [4] 47.8% | [5] 34.4% | [6] 107% | [8] 44.3% | [9] 23.2% | [10] 49% | [11] 62.5% | [12] 96.5% | [14] 104% | [16] 75.5% | [17] 100% | [18] 33%
active: [3] -88.8% | [7] -68% | [15] -59.8%

CCCCCn1c(=N)n(CC(O)COc2cccc(C)c2)c2ccccc21 (configuration not stated)
active: [1] -34.1% | [3] 0.645% | [5] 7.06% | [6] -3.77% | [7] 8.45% | [8] 1.95% | [10] -10.8% | [13] 6.79% | [16] 7.4% | [17] -0.161% | [18] 3.77%
inactive: [2] 12% | [4] 10.7% | [11] 20.9% | [12] 61.7% | [14] 13.1% | [15] 28.1%

Cn1c2ccc(Cl)cc2c2nn(C(=O)c3ccccc3)c(=O)nc21
inactive: [1] 100% | [2] 103% | [3] 71.9% | [4] 95.2% | [6] 112% | [7] 96% | [8] 99% | [10] 106% | [11] 101% | [12] 99.5% | [13] 114% | [14] 114% | [15] 110% | [16] 111% | [17] 104% | [18] 106%

Cn1c2ccccc2c2nn(Cc3ccccc3)c(=O)nc21
inactive: [1] 103% | [2] 107% | [3] 75.1% | [4] 88.5% | [5] 94.7% | [6] 104% | [7] 102% | [8] 105% | [9] 97.7% | [10] 101% | [11] 107% | [12] 92.8% | [13] 111% | [14] 105% | [15] 120% | [16] 107% | [17] 106% | [18] 109%

O=C1CC(c2ccsc2)c2snc(-c3ccc(Cl)cc3)c2N1 (configuration not stated)
active: [14] -3.45% | [16] -14%
inactive: [1] 27.3% | [2] 54% | [3] 48.4% | [4] 53% | [5] 26.6% | [6] 24.2% | [7] 16.3% | [8] 14.5% | [9] 20.9% | [10] 12.5% | [11] 40.8% | [12] 47.7% | [13] 37.5% | [15] 40.7% | [17] 46% | [18] 16.8%

COc1ccc(NC(=O)COc2ccccc2)c(C(N)=O)c1
active: [6] 9.39% | [7] 6.03% | [14] 4.18% | [16] 0.699% | [18] 5.8%
inactive: [1] 35.9% | [2] 44.4% | [3] 57% | [4] 55.7% | [5] 49% | [8] 20.1% | [9] 24.5% | [10] 11.9% | [11] 35.2% | [12] 43.6% | [13] 87.7% | [15] 46% | [17] 27.9%

Reference: PubChem BioAssay (NCI)
